# Results as given in PubChem BioAssay AID463173 (ICCB-Longwood Screening Facility, Harvard Medical School, 2010).
# Hit rate of the full screen: of about 52,000 compounds, about 1,700 (3.3%) were called active. Shown is part of a subset that was picked to be rich in actives. Values without a mark were called inactive. Rule as the data show it: active = survival mostly below about 52% (no sharp cut-off); inactive = mostly above about 56%.
# System: Wild type
# Experiment: growth inhibition of S. aureus wild type versus tarO mutant, primary screen, teichoic acid synthesis inhibitors, RN4220, OD600 (AID 463173)
# Conditions: S. aureus RN4220 wild type/DeltatarO growth, OD600, 18 h, hits give low values, screened at 18.75 µg/mL (by protocol)
row,SMILES,survival
1,N#C/C(=C\c1ccc(F)cc1)c1nc(-c2ccc(-c3ccccc3)cc2)cs1,74%
2,Cc1ccc(NC(=O)Nc2nnc(N(C)Cc3ccccc3)s2)cc1,101%
3,Nc1nc(Nc2ccccc2F)sc1C(=O)c1ccc(Cl)cc1,-7% (active)
4,CC1CCc2c(sc(NC(=O)CCCOc3ccccc3)c2C(N)=O)C1 (stereo not given),91%
5,Cc1ccc(-c2nc3ccccc3[nH]2)cc1NC(=O)COc1ccc(Cl)cc1Cl,45%
6,Cc1ccc(C)c(CN2C(=O)c3ccccc3Sc3ccc(C(=O)NCc4ccco4)cc32)c1,-1% (active)
7,CC1CCN(S(=O)(=O)c2ccc3c(c2)oc(=O)n3CC(=O)O)CC1,-3% (active)
8,Cc1ccc2nc(-c3cccc(NC(=O)c4ccc(Br)o4)c3)oc2c1,7% (active)
9,CCC(C)Sc1oc(-c2ccco2)nc1S(=O)(=O)c1ccc(C)cc1 (stereo not given),-12% (active)
10,CCOc1ccc(-n2c(SC(C)C(=O)OC)nc3c([nH]c4ccccc43)c2=O)cc1 (stereo not given),-2% (active)
11,COc1cccc(N2CC(NC(=O)C(c3ccccc3)c3ccccc3)CC2=O)c1 (stereo not given),65%
12,COc1ccc(CC(=O)NCc2ccc3c(c2)CCN3C(C)=O)cc1OC,78%
13,Cc1cccc(C)c1-n1ncc(C(=O)NCCN2CCOCC2)c1C1CCN(C(=O)OC(C)(C)C)CC1,75%
14,CCOc1cc(CNC(=O)c2ccc(Cn3c(=O)c4cccn4c4cccnc43)cc2)ccc1OC,86%
15,O=C(NCC(c1ccco1)S(=O)(=O)c1cccs1)c1ccc(C(F)(F)F)cc1 (stereo not given),83%
16,COCCCNC(=O)c1ccc2nc(CCc3ccccc3)oc2c1,88%
17,Cc1ccc2c(CNC3CCCC3)c(C(=O)O)n(Cc3ccc(F)cc3)c2c1,111%
18,Cc1ccc(NS(=O)(=O)c2ccc3[nH]c4c(c3c2)CCCCCC4)cc1Cl,71%
19,CCOc1ccc(CNC(=O)Cn2nc(C)c3c(C)n(-c4ccc(C)cc4)nc3c2=O)cc1,78%
20,CCn1c(C(=O)NCc2ccccc2)cc2sc(Cl)cc21,2% (active)
21,Cc1ccc(N(CC(=O)Nc2ccc(Cl)cc2)S(=O)(=O)c2cccc3nonc23)cc1,125%
22,O=C(NCC1CCCO1)c1ccc(NC(=O)c2ncn[nH]2)cc1 (stereo not given),98%
23,COc1ccc(N2CCN(CC(O)COc3ccc(C(C)(C)C)cc3)CC2)cc1 (stereo not given),87%

row,SMILES,survival
1,Cc1cccc(N(CC(=O)NC(C)c2ccccc2)S(=O)(=O)c2ccccc2)c1C (stereo not given),79%
2,Cc1cccc(OCCCn2c(CCNC(=O)C(C)(C)C)nc3ccccc32)c1,84%
3,COc1ccccc1NC(=O)c1ccc(COc2ccc(C)c(C)c2)o1,0% (active)
4,CCOCCc1nn2c(=O)cc(COC(=O)Cc3ccccc3)nc2s1,-1% (active)
5,CCOc1ccccc1N(CC)C(=O)Nc1cn(C)c(=O)c2ccccc12,78%
6,CC(=O)N1CCCc2cc(S(=O)(=O)N3CCCC(C(=O)Nc4ccc(C)c(F)c4)C3)ccc21 (stereo not given),73%
7,Cc1cccc(-c2nc3ccccc3n3c(-c4ccccc4)c4c(=O)n(C)c(=O)n(C)c4c23)c1,121%
8,Cc1ccc(C(=O)CSc2nc3cc(C(=O)NC4CCCC4)ccc3c(=O)n2CC2CCCO2)cc1 (stereo not given),75%
9,COc1ccc(NC(=O)c2cc3c(C)nn(-c4ccccc4)c3s2)c(OC)c1,63%
10,CC(=O)OC(COc1ccccc1)Cn1cnc2cc(C)c(C)cc21 (stereo not given),125%
11,CCOc1ccc(-c2nc(Cn3c(=O)cc(C)c4c(C)nn(-c5ccccc5)c43)c(C)o2)cc1,14% (active)
12,Oc1cccc(C(Nc2ccccn2)c2ccc3cccnc3c2O)c1Cl (stereo not given),76%
13,COc1ccccc1C(=O)Nc1c(C(=O)NC(C)(C)C)oc2ccccc12,80%
14,Cc1cccc(NC(=O)c2oc3ccccc3c2NC(=O)c2cc(=O)c3cc(Cl)ccc3o2)c1,85%
15,N#CC(C#N)C(CC(=O)c1ccccc1)c1ccc2c(c1)OCO2 (stereo not given),111%
16,COc1ccc(OCc2nc(-c3ccc(OC)c(OC)c3)no2)cc1,70%
17,COc1ccc(N2CCN(c3ncccc3-c3nc(-c4ccccc4C)no3)CC2)cc1,87%
18,Cc1ccc(CNC(=O)c2cnn3c(C)c(Cc4c(F)cccc4Cl)c(C)nc23)cc1,65%
19,COc1ccc(-c2cc(-c3ccccc3)c(C#N)c(SCC(O)CS(=O)(=O)Cc3ccc(Cl)cc3)n2)cc1 (stereo not given),141%
20,O=C(Nc1cccc(C(F)(F)F)c1)c1cc(-c2ccc(Cl)s2)nc2ccccc12,100%
21,Cc1cccc(N2CCN(C(=O)c3cccn4c(=O)c5cc(Cl)ccc5nc34)CC2C)c1 (stereo not given),65%
22,CCOC(=O)c1ccccc1NC(=O)C(=O)Nc1ccc2nc3n(c(=O)c2c1)CCCCC3,123%
23,COCCNC(=O)CSc1nc2cc3c(cc2c(=O)n1CCCCCC(=O)NCc1ccc(OC)cc1)OCO3,63%

row,SMILES,survival
1,Cc1ccc(CN2C(=O)CN(C3CCCCCC3)C(=O)C2c2ccc(F)cc2)cc1 (stereo not given),1% (active)
2,CN(Cc1ccccc1)C(=O)CSc1nc(-c2ccc(F)cc2)cc(C(F)(F)F)n1,-4% (active)
3,Cc1ccc(CNC(=O)CSc2c3c(nc4ccc(Cl)cc24)CCCC3)cc1,80%
4,CCCS(=O)(=O)Nc1cc2c(cc1NCc1ccccc1)n(C)c(=O)n2C,82%
5,CCN(CC)c1nc(-c2ccc(C(C)(C)C)cc2)nc2ccccc12,-2% (active)
6,CCOC(=O)NNC(=O)C1CCC(C)CC1 (stereo not given),64%
7,Cc1cc(NC(=O)c2cccs2)cc(-c2nc3cc(Cl)ccc3o2)c1O,87%
8,COc1ccc(S(=O)(=O)c2c(C)c(NS(=O)(=O)c3ccccc3)cc(C)c2O)cc1,90%
9,COc1ccc(OC)c(C2c3c(-c4ccc(Br)cc4)n[nH]c3C(=O)N2c2ccc(Cl)cc2)c1 (stereo not given),77%
10,Cc1ccc(CNS(=O)(=O)c2cc(Br)cc3c2N(C(=O)C2CC2)CC3)cc1,66%
11,Cc1ccc(NC(=O)c2cnn3c(C(F)F)cc(-c4ccccc4)nc23)cc1F,86%
12,Cc1ccc2[nH]c3c(=O)n(CC(=O)N(CCN(C)C)Cc4ccccc4)ncc3c2c1,99%
13,CCCCn1c(=O)c2oc3ccccc3c2n(Cc2ccc(OC)cc2)c1=O,115%
14,Cc1cccc(OCC(=O)Nc2cccc(-c3nc4ccccc4s3)c2)c1,5% (active)
15,O=S(=O)(NCCc1csc2nc(-c3ccc(Cl)cc3)nn12)c1cccs1,72%
16,CNC(=S)N(CCN1CCOCC1)Cc1cc2cc(C)c(Cl)cc2[nH]c1=O,113%
17,Cc1ccccc1OCCn1cc(C(=O)C2CCCCC2)c2ccccc21,124%
18,Cc1ccc2oc(=O)c3cc(C(=O)Nc4ccc(F)cc4F)sc3c2c1,80%
19,COc1ccc(C2C=C(c3ccc(F)cc3)Nc3nc(-c4ccc(Cl)cc4)nn32)cc1 (stereo not given),105%
20,CC(=O)Nc1c(C)nn(-c2ccccc2)c1N1CCC(C(=O)Nc2cc(F)ccc2F)CC1,63%
21,Cc1cc(C)c(NC(=O)Cn2nnc(-c3nc(-c4ccncc4)no3)c2N)c(C)c1,71%
22,COc1cc(OC)cc(C(=O)N2CCC(c3ccncc3)CC2)c1,69%
23,CCOc1ccc(-c2cnc(NCc3cccc(Cl)c3)n2C)cc1,52%

row,SMILES,survival
1,CCn1c(SCC(=O)OC2CCCCC2)nnc1-c1ccc(OC)cc1,113%
2,COc1ccc2sc(N(Cc3cccnc3)C(=O)c3cccs3)nc2c1,64%
3,Cc1cccc(CNC(=O)Cc2csc3ccccc23)c1,116%
4,O=C(Nc1nnc(C2CCCC2)s1)C1CC1,105%
5,CC(=O)N1c2ccccc2C(C)(c2ccc(C)cc2)CC1(C)C (stereo not given),-2% (active)
6,Cc1ccc(-c2nc(C)c(CCNC(=O)C(=O)Nc3ccc(C)c(Cl)c3)s2)cc1,76%
7,Cc1cc(C)c(S(=O)(=O)Nc2ccc3oc4c(c3c2)CCCC4)cc1C,72%
8,Cc1ccc(CNS(=O)(=O)c2ccc3[nH]c4c(c3c2)CCCC4)cc1,82%
9,COc1ccc(Cl)cc1NC(=O)c1cnc(SC)nc1-c1ccccc1,22%
10,COc1ccc(CCC(=O)NCc2nc3cccnc3n2Cc2ccc(F)cc2)cc1,123%
11,CCCCN(CCCNC(=O)c1c(C)oc2nc[nH]c(=O)c12)Cc1ccccc1,71%
12,COc1ccc(CCNc2nc(-c3ccc(F)cc3)cc(C(F)(F)F)n2)cc1OC,142%
13,Cc1ccc(C)c(NC(=O)CSc2nc3c([nH]c4ccccc43)c(=O)n2-c2ccc(F)cc2)c1,0% (active)
14,CCn1c(=O)c2cc(C(=O)N(C)c3cc(C)ccc3C)sc2c2ccccc21,125%
15,CCOC(=O)c1cnc(-c2ccccc2)nc1Nc1ccc(C)cc1,111%
16,Cc1ccc2oc(-c3cc(NC(=O)c4ccco4)ccc3Cl)nc2c1,1% (active)
17,Cc1ccc(CNC(=O)c2ccc3oc(=O)n(Cc4ccccc4)c3c2)cc1,57%
18,Cc1ccc(C)c(CN2CCCN(Cc3ccccc3C)S2(=O)=O)c1,76%
19,Cc1ccc(CN2c3ccccc3-c3nc(SCC(=O)NCCc4ccccc4)ncc3S2(=O)=O)cc1,14% (active)
20,COc1cccc(NC(=O)CSC2=Nc3ccccc3N=C(c3ccc(F)cc3)C2)c1,69%
21,CCN1CCN(CC2CCCCC2)CC1,102%
